Most compounds without a hit are left out; they make up all but 8% or so of the library.
MCF10A rereplic: A quantitative high throughput screen for small molecules that induce DNA re-replication in MCF 10a normal breast cells | MCF 10A DNA re-replication, Hoechst nuclear intensity, 48 h | Potency, µM (titrated, usually from 46.1 µM), for inactives: top-dose activity, positive = re-replication, usual class: activators | 350,000 tested, 2.9% active; also: % of control where 0% means no effect; nearly all actives have a fitted effect of over 50% in size
HT1080 IDH1KD tx: qHTS for induction of synthetic lethality in tumor cells producing 2HG: qHTS for the HT-1080-IDH1KD cell line | HT-1080 IDH1 knockdown viability, ATP luminescence, 48 h | AID 686971, 2013 | 360,000 tested, 2% active | Potency, µM (highest dose often 46.1 µM), inactives show at the top dose activity, negative = toxicity, most hits filed as cytotoxic;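 also: 0% = DMSO wells and -100% = cell-free medium wells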
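Luminescent ATP read-out (CellTiter-Glo, 10 min at room temperature) after 48 h compound exposure at 37 °C gave viability of IDH1-knockdown HT-1080 cells. Activity was normalised to DMSO and cell-free wells, then fitted as concentration-response curves.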
KB-3-1 cytotox: qHTS assay for MDR1-selective chemotherapeutics: Primary screen using the parental adenocarcinoma cell KB-3-1 | KB-3-1 viability, CellTiter-Glo ATP luminescence, 72 h | AID 1347075, 2019 | Potency, µM (doses to about 46.1 µM), usual class: cytotoxic | 400,000 tested, 1.4% active; also: % is scaled to controls: 0 for no effect and ±100 for the full control effect; nearly all actives have a fitted effect of over 60% in size
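Here the drug-naive KB-3-1 line serves as comparator for MDR sub-line selectivity; cells received compound titrations, 72 h at 37 °C, then CellTiter-Glo readout.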
HT1080-NT tox: qHTS for induction of synthetic lethality in tumor cells producing 2HG: qHTS for the HT-1080-NT fibrosarcoma cell line; HT-1080-NT fibrosarcoma viability, CellTiter-Glo ATP luminescence, 48 h; AID 686970, 2013; 360,000 tested, 1.6% active; Potency, µM (doses to about 46.1 µM), for the others: at the highest dose activity, negative = less viability, usual class: cytotoxic;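 also: NT is the 2HG producing partner of a matched IDH1 knockdown line; 0% = DMSO-treated cells and -100% = media-only wells without cells; nearly all actives have a fitted effect of over 55% in size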
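Viability by CellTiter-Glo luminescence after 48 h compound exposure at 37C of HT-1080-NT cells (750/well, RPMI, 5% FBS). % activity scaled between DMSO wells and medium-only wells, then curve-fitted and categorized by curve class.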
KB-V1 MDR tox: qHTS assay for MDR1-selective chemotherapeutics: Primary screen using the drug-selected MDR subline cells KB-V1. KB-V1 MDR cells viability, CellTiter-Glo, 72 h. Potency, µM (series often up to 46.1 µM), actives largely listed as cytotoxic. 400,000 tested, 3.4% active. AID 1347076, 2019; also: % is scaled to controls: 0 for no effect and ±100 for the full control effect; nearly all actives have a fitted effect of over 60% in size
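Compound-treated KB-V1 multidrug-resistant cells, 72 h, 37 degrees C; viability by CellTiter-Glo. Fitted qHTS curves give the values.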
SW480 rerep: A quantitative high throughput screen for small molecules that induce DNA re-replication in SW480 colon adenocarcinoma cells | SW480 DNA re-replication, Hoechst DNA content imaging, 48 h | Potency, µM (series often up to 46.1 µM), for inactives: top-dose re-replication activation, actives largely listed as activators | 340,000 tested, 1.8% active | AID 624297, 2012; also: % of control where 0% means no effect; nearly all actives have a fitted effect of over 55% in size
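250 cells/well; 23 nL cpd via pin tool; 48 hr, 37 C, 5% CO2; Hoechst 40 min; imager read of total nuclear intensity, ex 405/em 500-530 nm.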
* marks the source's active call; other numbers are inactive results; [ ] = another dose, or the depositor's remark. Calls follow the shape of the dose curve; as a rule, active = well fitted curve in the direction sought with a large enough effect; inconclusive = small, poorly fitted or top-dose-only effect, or another doubt; inactive = no such curve, though single readings can be large; an effect the other way counts as inactive or inconclusive. Potency is read from the fitted curve at half-maximal effect.

Cc1cc(C)n2c(NC3CCCC3)c(-c3ccc(F)cc3)nc2n1 was read as HT1080 IDH1KD tx 2.5%, KB-3-1 cytotox inactive, HT1080-NT tox 12.5% and KB-V1 MDR tox inactive.
For C=CCC[C@H](Cc1ccc(F)cc1)C(=O)OC[C@H](Cc1c[nH]c2ccccc12)NC(=O)[C@@H](CC=C)CC(=O)N[C@@H](CO)Cc1ccccc1 the results were MCF10A rereplic inconclusive, HT1080 IDH1KD tx inconclusive, KB-3-1 cytotox inconclusive, HT1080-NT tox inconclusive, KB-V1 MDR tox inactive and SW480 rerep -5.7%.
For CCN1CCN(c2ccc(NC(=O)c3cc4ccccc4cc3OC)cc2C)CC1 the results were MCF10A rereplic inconclusive, HT1080 IDH1KD tx inconclusive, KB-3-1 cytotox 14.6µM*, HT1080-NT tox inconclusive, KB-V1 MDR tox inconclusive and SW480 rerep inconclusive.
Screening CC(=O)Nc1ccc(N/C=C/C(=O)c2ccc(C)o2)cc1 returned MCF10A rereplic 23.1µM*, HT1080 IDH1KD tx -18.3%, KB-3-1 cytotox inactive, HT1080-NT tox -15.2%, KB-V1 MDR tox inactive and SW480 rerep -0.2%.
Screening Cc1cccc(N2CCN(C(=O)NCc3ccc(Cl)cc3)CC2)c1 returned MCF10A rereplic inconclusive, HT1080 IDH1KD tx inconclusive, KB-3-1 cytotox 23.1µM*, HT1080-NT tox inconclusive, KB-V1 MDR tox 8.2µM* and SW480 rerep inconclusive.
`CCC1CCCCN1C(=O)CSc1nnc(-c2ccc(OC)cc2)o1` (configuration not stated) gave MCF10A rereplic -7.9%, HT1080 IDH1KD tx -2.7%, KB-3-1 cytotox inactive, HT1080-NT tox -1.2%, KB-V1 MDR tox inconclusive and SW480 rerep -14.1%.
For CCCCCOC(=O)c1[nH]c2c(c1C)C(=O)CC(c1ccco1)C2 (configuration not stated) the results were MCF10A rereplic inconclusive, HT1080 IDH1KD tx 0.0164µM*, KB-3-1 cytotox inconclusive, HT1080-NT tox 0.103µM*, KB-V1 MDR tox 0.0082µM* and SW480 rerep 0.116µM*.
`Cc1ccc(C(=O)/C=C/c2cn(CC(O)CN3CCc4ccccc43)c3ccccc23)cc1` (configuration not stated) gave KB-3-1 cytotox inconclusive and KB-V1 MDR tox inactive.
`Cn1c(=O)n(C)c2cc(NC(=O)CCl)ccc21` gave MCF10A rereplic 18.4µM*, HT1080 IDH1KD tx inconclusive, KB-3-1 cytotox 4.61µM*, HT1080-NT tox inconclusive, KB-V1 MDR tox 16.4µM* and SW480 rerep inconclusive.
`O=C(NCCCc1ccccc1)C1CC(=O)N(c2ccc3c(c2)OCCO3)C1` (configuration not stated) gave MCF10A rereplic 3.5%, HT1080 IDH1KD tx 5.3%, KB-3-1 cytotox inactive, HT1080-NT tox 6.5%, KB-V1 MDR tox 23.1µM* and SW480 rerep 0.2%.
Screening Cc1ccccc1CS(=O)(=O)c1nnc([C@H](CC(C)C)NC(=O)OC(C)(C)C)o1 returned MCF10A rereplic 25.0%, HT1080 IDH1KD tx 3.98µM*, KB-3-1 cytotox inconclusive, HT1080-NT tox 11.2µM*, KB-V1 MDR tox inactive and SW480 rerep inconclusive.
CCOC(=O)N1CCC(NC(=O)c2ccc3c(c2)N=C(C)c2ccccc2S3)CC1 was read as MCF10A rereplic -1.1%, HT1080 IDH1KD tx -22.0%, KB-3-1 cytotox inactive, HT1080-NT tox -13.5%, KB-V1 MDR tox inactive and SW480 rerep -2.9%.
Cc1cc(C)c2nc(N3CCC(C(=O)NCc4cccnc4)CC3)sc2c1 was read as MCF10A rereplic -1.2%, HT1080 IDH1KD tx -0.5%, KB-3-1 cytotox inactive, HT1080-NT tox 0.9%, KB-V1 MDR tox inactive and SW480 rerep -7.7%.
Screening C/C(CC(=O)Nc1ccc(OCc2ccccc2)cc1)=N\NC(=O)C(=O)Nc1cccc(C)c1 returned MCF10A rereplic 14.6µM*, HT1080 IDH1KD tx -15.3%, KB-3-1 cytotox inconclusive, HT1080-NT tox -1.1%, KB-V1 MDR tox inconclusive and SW480 rerep -59.5%.
For Cc1ccc2oc(-c3ccc(C)c(NC(=O)Cc4cccs4)c3)nc2c1 the results were MCF10A rereplic 1.7%, HT1080 IDH1KD tx -15.0%, KB-3-1 cytotox inactive, HT1080-NT tox -1.7%, KB-V1 MDR tox inconclusive and SW480 rerep -38.4%.
COCC(=O)Nc1c(C(=O)Nc2ccccc2OC)oc2ccccc12 was read as MCF10A rereplic 19.0%, HT1080 IDH1KD tx -22.4%, KB-3-1 cytotox inactive, HT1080-NT tox 16.4%, KB-V1 MDR tox inactive and SW480 rerep -11.3%.
COC(=O)[C@@]12C[C@@H](CC(=O)NCc3cccc4ccccc34)C(=O)N(Cc3ccccc3)C1=CCC(C)(C)C2 was read as HT1080 IDH1KD tx inconclusive, KB-3-1 cytotox inconclusive, HT1080-NT tox inconclusive and KB-V1 MDR tox 20.6µM*.
O=c1cc(-c2ccccc2)[nH]n1-c1nc2ccccc2[nH]1 was read as MCF10A rereplic -1.7%, HT1080 IDH1KD tx 12.6µM*, KB-3-1 cytotox inconclusive, HT1080-NT tox 11.2µM*, KB-V1 MDR tox inconclusive and SW480 rerep inconclusive.
`COc1ccc(-c2nnc(SCc3cc(=O)c4cc(C)cc(C)c4[nH]3)n2C)cc1` gave KB-3-1 cytotox 8.2µM* and KB-V1 MDR tox inconclusive.
Screening O=C(/C=C\c1cccs1)c1c(O)ccc2ccc(=O)oc12 returned MCF10A rereplic 20.6µM*, HT1080 IDH1KD tx 23.1µM*, KB-3-1 cytotox inconclusive, HT1080-NT tox inconclusive, KB-V1 MDR tox inactive and SW480 rerep 4.8%.
`COc1ccc(CN(C2CCCCC2C)S(=O)(=O)c2ccc(S(=O)(=O)N(C)C)cc2)cc1OC` (configuration not stated) gave MCF10A rereplic inconclusive, HT1080 IDH1KD tx -12.3%, KB-3-1 cytotox inactive, HT1080-NT tox -3.7%, KB-V1 MDR tox 6.51µM* and SW480 rerep 28.7%.
O=c1c2c(n3cnnc3n1C1CCCCC1)-c1ccccc1CC21CCCCC1 was read as MCF10A rereplic -8.2%, HT1080 IDH1KD tx 26.3%, KB-3-1 cytotox inactive, HT1080-NT tox -0.9%, KB-V1 MDR tox inactive and SW480 rerep -1.2%.
For CSCCC(NC(=O)c1cncc(Br)c1)C(=O)O (configuration not stated) the results were MCF10A rereplic -3.2%, HT1080 IDH1KD tx 1.1%, KB-3-1 cytotox inactive, HT1080-NT tox -5.0%[9.24 µM], KB-V1 MDR tox inactive and SW480 rerep 1.5%.
